# ATXN2 expr inh = ATXN2 expression inhibition | HEK-293 ATXN2-luciferase reporter, luminescence, 24 h | AID 1745845 | Potency, µM (top dose mostly 57 µM), for inactives: at the top dose activity change, negative = inhibition, hits mostly inhibitors | actives 0.72% (n = 360,000); further: potency means the concentration at half of the fitted maximal effect; on the % scale 0 is the no-effect control and ±100 the full control effect; nearly all actives have a fitted effect of over 55% in size
#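 qHTS (up to 57 uM final) was run with 24 h compound exposure of reporter cells at 37 °C. Each well was multiplexed: SteadyGlo luminescence measured ATXN2-luciferase expression after a fluorogenic Gly-Phe-AFC viability readout (25 uM final).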
# ATXN viability = viability counter-screen for ATXN expression inhibitors. AID 651635. Potency, µM (titrated, usually from 56.7 µM), usual class: cytotoxic. S2 cells (HEK-293 line with an ATXN2-luciferase reporter) viability, CellTiter-Fluor protease fluorescence, 24 h. actives 0.49% (n = 400,000); further: potency means the concentration at half of the fitted maximal effect; nearly all actives have a fitted effect of over 40% in size
# USP2a inh = inhibitors of human ubiquitin-specific protease USP2a; Potency, µM (series often up to 38.3 µM), for the others: top-dose activity change, negative = inhibition, usual class: inhibitors; actives 0.01% (n = 330,000); USP2 core, Ub-CHOP2 coupled fluorogenic reporter, 485/531;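 further: potency means the concentration at half of the fitted maximal effect; plate controls were DMSO wells for no effect and full inhibition by NEM control for full effect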
# Target sequence (O75604 whole entry, looked up): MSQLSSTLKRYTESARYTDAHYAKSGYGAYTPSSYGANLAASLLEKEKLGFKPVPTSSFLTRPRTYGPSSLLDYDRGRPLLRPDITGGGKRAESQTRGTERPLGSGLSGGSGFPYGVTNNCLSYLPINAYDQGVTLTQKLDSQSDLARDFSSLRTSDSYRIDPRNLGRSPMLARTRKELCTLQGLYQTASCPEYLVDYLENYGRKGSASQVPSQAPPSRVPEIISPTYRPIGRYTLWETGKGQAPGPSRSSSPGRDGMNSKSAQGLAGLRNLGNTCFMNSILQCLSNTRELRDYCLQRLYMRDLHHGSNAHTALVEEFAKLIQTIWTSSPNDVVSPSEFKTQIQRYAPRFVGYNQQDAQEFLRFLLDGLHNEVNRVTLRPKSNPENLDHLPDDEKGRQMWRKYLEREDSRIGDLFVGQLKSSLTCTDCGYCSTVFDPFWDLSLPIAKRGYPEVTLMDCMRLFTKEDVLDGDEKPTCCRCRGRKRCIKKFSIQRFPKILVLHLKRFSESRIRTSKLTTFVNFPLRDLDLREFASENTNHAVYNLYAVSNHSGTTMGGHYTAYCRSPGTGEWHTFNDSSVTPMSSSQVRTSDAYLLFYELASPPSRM
#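 USP2 core (10nM final) preincubated 30min RT with compound in 20mM Tris-HCl pH 8.0, 2mM CaCl2, 2mM beta-mercaptoethanol, 0.05% CHAPS; 25nM Ub-CHOP2 plus 25nM reporter substrate added, fluorescence (Ex485/Em531) read after 60min.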
# USP1 inh = USP1/UAF1 (human) deubiquitinase inhibition; recombinant USP1/UAF1, Ub-Rhodamine cleavage fluorescence; actives 0.23% (n = 390,000); Potency, µM (top dose mostly 57.1 µM), for inactives: top-dose activity change, negative = inhibition, most hits filed as inhibitors; AID 743255; O94782; further: potency means the concentration at half of the fitted maximal effect; on the % scale 0 is the no-effect control and ±100 the full control effect; nearly all actives have a fitted effect of over 60% in size
#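 USP1/UAF1 complex (1 nM) preincubated 15 min at room temperature with compound, then Ub-Rho substrate (150 nM final) added. Kinetic fluorescence at 480/540 nm over 6 reads at 60 s intervals; 50 mM HEPES pH 7.8, 0.5 mM EDTA, 0.1 mg/ml BSA, 1 mM TCEP, 0.01% Tween-20.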
# IL-1B inflam inh = inflammasome signaling inhibition, IL-1 beta readout; THP-1 LPS/ATP IL-1B secretion, AlphaLISA, 16 h; stronger effect = lower value; activity change, % at 57.5 µM; actives 4.7% (n = 360,000); in the data active means activity change below about -50%; inconclusive means mostly about -30% to -49%; further: on the % scale 0 is the no-effect control and ±100 the full control effect
#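 THP-1 cells pretreated 1 hr with compounds (up to 57.5 uM final), then stimulated with LPS (250 ng/mL final) plus ATP (1.25 mM final); secreted IL-1B measured by AlphaLISA after 16 hr, decreased signal indicating inhibition.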
# The depositor's hits bear a star; i = inactive; ? = inconclusive; / = no result shown. Shown are actives, neighbours in structure and some others; about 4.8% of the full set was active somewhere. Unless noted, the call rests on the fitted dose curve; in most records, active means well fitted curve in the direction sought with a large enough effect; inconclusive means small, poorly fitted or top-dose-only effect, or another doubt; inactive means no such curve, though single readings can be large; an effect the other way counts as inactive or inconclusive.
SMILES,ATXN2 expr inh,ATXN viability,USP2a inh,USP1 inh,IL-1B inflam inh
COCCN(C)C(=O)c1cnn(-c2ncc3c(n2)-c2ccccc2CC3)c1C,/,i,/,/,/
CCOC(=O)c1ccc(NC(=O)CN(C)S(=O)(=O)c2ccc(OC)cc2)cc1,-4%,i,0%,-19%,29
CC(C)NC(=O)C1(C#N)C=C1c1ccccc1 (stereo not drawn),?,?,/,/,-84*
Cc1cc(-c2ccccc2)nc(N/N=C/c2ccccc2)n1,?,i,3%,-13%,-7
Cn1cc(/C=C/c2cc[n+](C)cc2)c2cc(F)ccc21,?,/,?,28µM*,-4
O=C(Nc1ccccc1Br)N1CCN2CCCCC2C1 (stereo not drawn),15%,i,/,-16%,/
Nc1nc(-c2ccc(NC(=O)c3ccco3)cc2)cs1,16µM*,i,5%,-21%,2
O=C(Nc1ccc(N2CCOCC2)cc1)C1CCCCC1,27%,i,/,-2%,-20
CC[C@H](C)[C@H]1O[C@]2(CC[C@@H]1C)C[C@@H]1C[C@@H](CC=C(C)[C@@H](O[C@H]3C[C@H](OC)[C@@H](O[C@H]4C[C@H](OC)[C@@H](O)[C@H](C)O4)[C@H](C)O3)[C@@H](C)C=CC=C3CO[C@@H]4[C@H](O)C(C)=C[C@@H](C(=O)O1)[C@]34O)O2,3.5µM*,3.5µM*,/,-23%,-29
O=S(=O)(c1ccccc1F)N1CCN(CCc2ccccc2)CC1,-18%,i,0%,-14%,-17
C=CCn1cccc(/C=C/C(=O)c2ccc(C(C)(C)C)cc2)c1=S,25µM*,/,3%,-23%,-107*
CO[C@@H]1CN(C)C(=O)c2cc(NC(=O)NC3CCCCC3)ccc2OC[C@@H](C)N(CC2CCOCC2)C[C@@H]1C,/,/,/,/,0
Clc1ccc2c(c1)C(N1CCNCC1)Cc1ccccc1S2 (stereo not drawn),?,32µM*,3%,-4%,-100*
O=C(NCc1cccnc1)c1ccc(COc2ccccc2Cl)cc1,/,?,0%,-19%,3
OC1CCCN(c2c3c(nc4cc(-c5cccc(Cl)c5)nn24)CCC3)C1 (stereo not drawn),13%,i,-1%,-7%,-102*
CCOC(=O)C1CCCCN1Cc1nc(N2CCN(C(C)=O)CC2)c2ccccc2n1 (stereo not drawn),/,i,/,/,/
O=C(CCNS(=O)(=O)c1ccc(Br)cc1)NCCc1ccc(Cl)cc1,-7%,i,1%,-16%,-1
Cc1c(CN(C)C)c2c(n1Cc1ccccc1)C(=O)c1ccc(Br)cc1-2,?,?,-1%,-14%,-68*
Clc1cccc(CNc2ccn3nc(-c4ccccc4)cc3n2)c1,16%,?,/,/,-6
O=S1(=O)Nc2c(ccc3cccnc23)-c2ccccc21,3.5µM*,?,-3%,-2%,-100*
CC1CCn2c(nc3cc(C(=O)NCCc4ccccc4)ccc32)C1 (stereo not drawn),/,/,/,-26%,/
COc1cccc(CNC(=O)CSc2nnc(C)c3c(C)n(-c4ccccc4)nc23)c1OC,-4%,i,/,3%,/
COc1ccc(-n2nc3ccc(NC(=O)c4ccc(C#N)cc4F)cc3n2)cc1Cl,6%,i,/,-25%,/
CCOc1ccccc1CN1CCC(CO)(CCOc2ccccc2)CC1,/,i,0%,-10%,-73*
COc1cc(/C=C/C(=O)c2ccccc2O)cc(OC)c1OC,-28%,i,2%,10%,-98*
SMILES,ATXN2 expr inh,ATXN viability,USP2a inh,USP1 inh,IL-1B inflam inh
COc1cccc(C(=O)Oc2c(CN3CCOCC3)cc(Cl)c3cccnc23)c1,10µM*,?,6%,-25%,102
O=C(CN1CCC(Cc2ccccc2)CC1)NCCc1ccc(F)cc1,-19%,i,0%,-17%,-69*
O=C(c1nc2ncccn2n1)N1CCOc2ccc(C(O)C(c3ccccc3)c3ccccc3)cc2C1 (stereo not drawn),/,i,/,/,/
CCCCCCCCN1C(=O)[C@H](CC(=O)N2CCN(C(=O)C3CC3)CC2)C[C@@]2(C(=O)OC)CC(C)(C)CC=C12,/,/,/,/,-60*
COc1ccc(CN(C)C(=O)c2cccc(NC(=O)CC3SC(N4CCCCC4)=NC3=O)c2)c(OC)c1 (stereo not drawn),20µM*,?,/,1%,-55*
COc1ccccc1-c1nnc(C2CCN(S(=O)(=O)c3ccc(CC(C)C)cc3)CC2)o1,-29%,?,/,?,/
CC(NCCCOc1cccc2ccccc12)c1ccccc1 (stereo not drawn),/,?,3%,-11%,-74*
